Molecular target: Pyruvate kinase PKLR (Homo sapiens) (UniProt P30613)
Assay: qHTS for Activators of Human Muscle Isoform 2 Pyruvate Kinase (PK): Extended Characterization using Reticulocyte PK Probe 2
Settings: purified hPK-R, ATP production, Kinase-Glo luminescence; series mostly up to 58 µM; activity change, positive = activation: at the top concentration; active = well fitted curve in the direction sought with a large enough effect; inactive = no such curve, though single readings can be large or run the other way
Description: Human pyruvate kinase reticulocyte (hPK-R) enzyme was supplied as a highly purified (>95% pure) preparation from Structural Genomics Consortium in Toronto (Ontario, Canada) and assayed for its ability to generate ATP from ADP using phosphoenolpyruvate (PEP) as a substrate. ATP generation was detected in a coupled reaction by luciferase-mediated luminescence, an ATP-dependent process. Pyruvate kinase substrates, PEP and ADP, were present in the assay at Km and approximately 10-fold below Km respectively. The enzyme was assayed at an intermediate level of activity to screen for both inhibitors and activators. NIH Chemical Genomics Center [NCGC] NIH Molecular Libraries Probe Centers Network [MLPCN] MLPCN Grant: MH085679 Assay Submitter (PI): Matthew G. Vander Heiden, Harvard Medical School
Three uL of substrate mix (at r.t.) in assay buffer (50 mM Imidazole pH7.2, 50 mM KCl, 7 mM MgCl2, 0.01% Tween 20, 0.05% BSA) was dispensed into white solid bottom 1,536 well microtiter plates so that the final concentrations of substrates in the assay were 0.1 mM ADP and 0.5 mM PEP. 23 nL of compound were delivered by a pin tool and 1 uL of enzyme mix (final concentration of 0.1 nM) in assay buffer (4 degree Celsius) was added. Plates were incubated at room temperature for 1 hour. Two uL of detection mix (Kinase-Glo, Promega; at 4 degree Celsius protected from light) was added and luminescence read by a ViewLux (Perkin Elmer) at 1 second exposure/plate. Data were normalized to the uninhibited (row 31). Additionally, a no enzyme and 5-fold enzyme control was dispensed in row 32, split equally between the two conditions.

Sequence of Pyruvate kinase PKLR (Homo sapiens) (P30613 whole entry, looked up, canonical isoform): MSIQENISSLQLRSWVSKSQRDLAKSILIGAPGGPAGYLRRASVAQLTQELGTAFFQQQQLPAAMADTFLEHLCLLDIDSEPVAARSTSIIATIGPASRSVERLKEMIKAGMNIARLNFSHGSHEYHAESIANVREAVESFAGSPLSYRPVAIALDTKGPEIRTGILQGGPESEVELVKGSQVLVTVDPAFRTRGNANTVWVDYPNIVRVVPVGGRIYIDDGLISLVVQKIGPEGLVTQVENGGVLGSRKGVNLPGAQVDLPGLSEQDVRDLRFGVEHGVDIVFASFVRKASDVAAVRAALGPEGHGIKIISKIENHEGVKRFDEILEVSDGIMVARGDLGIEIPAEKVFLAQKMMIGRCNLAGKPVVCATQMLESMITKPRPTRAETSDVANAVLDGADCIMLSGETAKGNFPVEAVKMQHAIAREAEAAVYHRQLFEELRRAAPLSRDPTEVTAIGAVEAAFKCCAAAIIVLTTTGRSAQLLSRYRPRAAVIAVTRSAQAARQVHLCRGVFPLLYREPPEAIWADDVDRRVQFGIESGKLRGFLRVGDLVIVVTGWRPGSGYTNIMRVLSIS

Activity change, positive = activation, inactive:
O=S(=O)(c1ccc2c(c1)OCCO2)N1CCN(S(=O)(=O)c2c(F)cccc2F)CC1 -1.4%, Nc1cccc(S(=O)(=O)N2CCCN(S(=O)(=O)c3ccc4c(c3)OCCO4)CC2)c1 5.42%, COc1cccc(Cn2ncc3c4sc(S(C)=O)cc4n(C)c3c2=O)c1 (centres undefined) 11.4%, Cc1ccc(NS(=O)(=O)c2ccc3c(c2)CCC(=O)N3)cc1C 0.285%
